According to PubChem BioAssay (EPA / NIEHS):
Records with an inconclusive call do not appear. Activity calls are given as the source filed them. The calls were made as follows: active = hit-call score of the fitted dose curve at least 0.9, where 1 is the maximum; inconclusive = response in the unintended direction; inactive = score below 0.9.

Legend:
[1] = Tanguay_ZF_120hpf_YSE_legacy: (Legacy) Oregon State University Tanguay Lab 120 Hour Post-fertilization zebrafish Assay for Yolk Sac Edema (AID 2283634);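 as to AC50: actives raise the incidence of yolk sac edema above the DMSO baseline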
Outline: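 Dechorionated Tropical 5D wild-type zebrafish embryos were exposed statically, one per well, from 6 to 120 hpf at 28C in 0.64% DMSO. Yolk sac edema was scored present/absent by brightfield at 120 hpf, and dead embryos were excluded.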

[2] = Tanguay_ZF_120hpf_AXIS_legacy: (Legacy) Oregon State University Tanguay Lab 120 Hour Post-fertilization zebrafish Assay for Body Axis Malformation (AID 2283635);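 as to AC50: potency for an increased fraction of larvae scored with body axis malformation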
Outline: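 Dechorionated wild-type Tropical 5D zebrafish embryos, one per well, statically exposed from 6 hpf to 120 hpf at 28C in 0.64% DMSO final. Body axis malformation scored present/absent by brightfield microscopy at 120 hpf; dead embryos excluded.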

[3] = Tanguay_ZF_120hpf_SNOU_legacy: (Legacy) Oregon State University Tanguay Lab 120 Hour Post-fertilization zebrafish Assay for Snout Malformation (AID 2283637)
Outline: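 Dechorionated zebrafish, individually housed from 6 hpf in covered, sealed wells at 28C with 0.64% DMSO vehicle, were examined at 120 hpf for snout malformation. Responses were binary and analysed positive-direction relative to DMSO.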

[4] = Tanguay_ZF_120hpf_JAW_legacy: (Legacy) Oregon State University Tanguay Lab 120 Hour Post-fertilization zebrafish Assay for Jaw Malformation (AID 2283638);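 as to AC50: active means more embryos with jaw malformation than DMSO controls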
Outline: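 Dechorionated Tropical 5D wild-type zebrafish embryos, one per well, exposed statically from 6 hpf to 120 hpf at 28C in 0.64% DMSO. Jaw malformation was scored by brightfield microscopy as present or absent. It was not scored in dead embryos.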

[5] = Tanguay_ZF_120hpf_OTIC_legacy: (Legacy) Oregon State University Tanguay Lab 120 Hour Post-fertilization zebrafish Assay for Otic Vesicle Malformation (AID 2283639)
Outline: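 Statically exposed wild-type 5D zebrafish embryos, kept sealed and dark at 28C through 120 hours post fertilization, were examined by brightfield microscopy for otic vesicle defects. Responses were recorded as present or absent and analysed relative to DMSO.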

[6] = Tanguay_ZF_120hpf_PE_legacy: (Legacy) Oregon State University Tanguay Lab 120 Hour Post-fertilization zebrafish Assay for Pericardial Edema (AID 2283640);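 as to AC50: potency for increased incidence of pericardial edema versus DMSO baseline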
Outline: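 Tropical 5D wild-type zebrafish embryos were statically exposed until 120 hpf at 28C, with 0.64% DMSO final. Pericardial edema was scored by brightfield as present or absent; endpoints were not scored in dead embryos.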

[7] = Tanguay_ZF_120hpf_BRAI_legacy: (Legacy) Oregon State University Tanguay Lab 120 Hour Post-fertilization zebrafish Assay for Brain Malformation (AID 2283641)
Outline: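 Tropical 5D wild-type zebrafish embryos exposed statically until 120 hpf at 28C, 0.64% DMSO final, sealed and dark. Brain malformation scored present/absent by brightfield at 120 hpf; dead embryos excluded. Trimethyltin chloride 5uM positive control.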

[8] = Tanguay_ZF_120hpf_SOMI_legacy: (Legacy) Oregon State University Tanguay Lab 120 Hour Post-fertilization zebrafish Assay for Somite Malformation (AID 2283647)
Outline: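 Dechorionated Tropical 5D wild-type zebrafish embryos, one per well from 6 hpf, statically exposed at 28C to 120 hpf in 0.64% DMSO; somite malformation scored present/absent by brightfield; trimethyltin 5 uM positive control; dead embryos not scored.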

[9] = Tanguay_ZF_120hpf_PFIN_legacy: (Legacy) Oregon State University Tanguay Lab 120 Hour Post-fertilization zebrafish Assay for Pectoral Fin Malformation (AID 2283648);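 also: each larva judged yes or no for fin defect by brightfield with dead larvae skipped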
Outline: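 Scoring of pectoral fin malformation was binary, made at 120 hpf on larvae exposed statically from 6 hpf after enzymatic chorion removal. Activity was fitted upward relative to DMSO controls at 0.64% (vol/vol).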

[10] = Tanguay_ZF_120hpf_EYE_legacy: (Legacy) Oregon State University Tanguay Lab 120 Hour Post-fertilization zebrafish Assay for Eye Malformation (AID 2283636);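 also: binary presence or absence of eye malformation scored by brightfield in 120 hpf larvae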
Outline: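 Static waterborne exposure of dechorionated zebrafish embryos (strain Tropical 5D), 6 to 120 hpf, sealed plates at 28C, 0.64% DMSO vehicle. Eye malformation is scored as a binary endpoint, with gain of signal analysed relative to DMSO.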

Measured: AC50

O=C(Oc1ccc(Br)cc1)N1CCN2CCC1CC2
active: [2] 38.3 µM | [6] 9.47 µM
not listed: [10]
inactive: all other assays above

CCNS(=O)(=O)C(F)(F)C(F)(F)C(F)(F)C(F)(F)C(F)(F)C(F)(F)C(F)(F)C(F)(F)F
active: [1] 43 µM | [2] 55.9 µM | [3] 54.9 µM | [4] 41.5 µM | [5] 46.9 µM | [6] 53.8 µM | [7] 45.5 µM | [8] 9.56 µM | [9] 48.4 µM

COP(=S)(OC)SCN1C(=O)c2ccccc2C1=O
not listed: [10]
inactive: all other assays above

Cc1cccc(N)c1N
active: [1] 10.6 µM | [2] 27.8 µM | [6] 54 µM
not listed: [10]
inactive: all other assays above

Cn1cc(-c2ccccc2)c(=O)c(-c2cccc(C(F)(F)F)c2)c1
not listed: [10]
inactive: all other assays above

O=[N+]([O-])C(Br)(CO)CO
not listed: [4] | [6]
inactive: all other assays above

CC(O)CCO (stereo not given)
not listed: [10]
inactive: all other assays above

CCOc1cccc(C2(N3CCN(c4ccccc4)CC3)CCC(C)CC2)c1 (stereo not given)
not listed: [10]
inactive: all other assays above

CCC[CH2][Sn]([Cl])([CH2]CCC)[CH2]CCC
not listed: [10]
inactive: all other assays above

CN(C)c1ccccc1
not listed: [10]
inactive: all other assays above

CC(C)(OOC(C)(C)c1ccccc1)c1ccccc1
not listed: [10]
inactive: all other assays above

Clc1ccccc1Cl
not listed: [10]
inactive: all other assays above

ClC1=C(Cl)[C@]2(Cl)[C@H]3[C@H]([C@@H]4C=C[C@H]3C4)[C@@]1(Cl)C2(Cl)Cl
not listed: [10]
inactive: all other assays above

[O-][Cl+]O
not listed: [10]
inactive: all other assays above

[As]#[In]
not listed: [10]
inactive: all other assays above

Nc1ccc(Oc2ccc(N)cc2)cc1
not listed: [10]
inactive: all other assays above

N#CC(Br)(Br)C(N)=O
not listed: [10]
inactive: all other assays above

O=C(O)C1C2CCC(O2)C1C(=O)O (stereo not given)
not listed: [5] | [7] | [10]
inactive: all other assays above

CCCCOC(=O)c1ccccc1C(=O)OCc1ccccc1
not listed: [10]
inactive: all other assays above

Brc1ccc(Oc2ccccc2)cc1
not listed: [3] | [6] | [10]
inactive: all other assays above

C[N+](C)(C)CC1CO1 (stereo not given)
inactive: [1] | [4] | [5] | [6] | [7] | [8]

ClCCOCCCl
not listed: [1] | [5] | [10]
inactive: all other assays above

c1ccc(NNc2ccccc2)cc1
inactive: [1] | [3] | [5] | [6] | [7] | [8]

O=C(Nc1ccccc1)c1ccccc1I
inactive: [7] | [8]
active: [1] 51.3 µM | [3] 12.1 µM | [4] 50.4 µM | [5] 48 µM | [6] 43.5 µM | [9] 47.3 µM

c1ccc2c(c1)oc1ccccc12
not listed: [7] | [10]
inactive: all other assays above

C[C@]12C=CC3=C4CCC(=O)C=C4CC[C@H]3[C@@H]1CC[C@@H]2O
active: [1] 48.8 µM | [10] 27.1 µM | [3] 43.3 µM | [4] 30.5 µM | [6] 29.9 µM | [7] 27.1 µM
inactive: [5] | [8] | [9]

Cc1cc(N=Nc2ccccc2C)ccc1N
active: [6] 55.7 µM
not listed: [8] | [10]
inactive: all other assays above

Cc1ccc([N+](=O)[O-])cc1
not listed: [2]
inactive: all other assays above

O=[N+]([O-])c1ccc(Oc2ccc(Cl)cc2Cl)cc1
not listed: [3] | [4] | [10]
inactive: all other assays above

CC(C)(C)OOC(C)(C)CCC(C)(C)OOC(C)(C)C
inactive: [1] | [3] | [4] | [6] | [7] | [9]

O=C(N[C@H](c1ccccc1)[C@@H]1CN2CCC1CC2)c1c(Cl)ccc(C(F)(F)F)c1Cl
active: [2] 1.27 µM
not listed: [4] | [8] | [10]
inactive: all other assays above

Clc1ccc(C(c2ccc(Cl)cc2)C(Cl)(Cl)Cl)cc1
not listed: [7] | [10]
inactive: all other assays above

Cc1ccc(N)cc1
not listed: [2]
inactive: all other assays above

Oc1ccccc1Cl
inactive: [10] | [5] | [7]

N#CC(Br)Br
not listed: [1] | [10]
inactive: all other assays above

CC(C)(C)OOC(=O)c1ccccc1
not listed: [3] | [10]
inactive: all other assays above

ClC1=C(Cl)C2(Cl)C3C(Cl)C=CC3C1(Cl)C2(Cl)Cl (stereo not given)
not listed: [8] | [10]
inactive: all other assays above

CN(C)[C@@H]1C(=O)C(C(N)=O)=C(O)[C@@]2(O)C(=O)C3=C(O)c4c(O)cccc4[C@@](C)(O)[C@H]3C[C@@H]12
not listed: [5] | [7] | [10]
inactive: all other assays above

CCCCCCCCn1sccc1=O
not listed: [1] | [3] | [8]
inactive: all other assays above

Clc1ccc(Cl)c(Cl)c1
not listed: [3] | [5] | [10]
inactive: all other assays above

CCN(CC)CCO
inactive: [1] | [2] | [5] | [6] | [8] | [9]

O=C1CCCO1
not listed: [7] | [10]
inactive: all other assays above

CCCCCCCCOC(=O)c1ccc(C(=O)OCCCCCCCC)c(C(=O)OCCCCCCCC)c1
not listed: [4] | [10]
inactive: all other assays above

Cc1ccc(N)c(N)c1
not listed: [4] | [10]
inactive: all other assays above

c1ccc2c(c1)-c1cccc3cccc-2c13
inactive: [1] | [2] | [7] | [9]
